Assay outcomes (PubChem BioAssay)
MenB inh – M. tuberculosis MenB inhibitors, primary screen, biochemical, absorbance | 1,4-dihydroxy-2-naphthoyl-CoA synthase (Mycobacterium tuberculosis (strain ATCC 25618 / … | MenB enzyme assay, absorbance read-out | inhibition, % (test concentration not listed) | 0.43% of 100,000 active | AID 540299, 2011; in the data active = inhibition above about 21%, passing the limit was not always enough
Polio RdRp inh – poliovirus RdRp elongation inhibitors, primary screen, biochemical, fluorescence polarization, total intensity | 0.66% of 150,000 active | Genome polyprotein (Poliovirus type 1 (strain Mahoney)), P03300 | % elongation, % (compound at 16.7 µg/mL) | poliovirus polymerase elongation; active compounds read low; in the data active = % elongation below about 90%
Target sequence (P03300 1749-2209 limits assumed): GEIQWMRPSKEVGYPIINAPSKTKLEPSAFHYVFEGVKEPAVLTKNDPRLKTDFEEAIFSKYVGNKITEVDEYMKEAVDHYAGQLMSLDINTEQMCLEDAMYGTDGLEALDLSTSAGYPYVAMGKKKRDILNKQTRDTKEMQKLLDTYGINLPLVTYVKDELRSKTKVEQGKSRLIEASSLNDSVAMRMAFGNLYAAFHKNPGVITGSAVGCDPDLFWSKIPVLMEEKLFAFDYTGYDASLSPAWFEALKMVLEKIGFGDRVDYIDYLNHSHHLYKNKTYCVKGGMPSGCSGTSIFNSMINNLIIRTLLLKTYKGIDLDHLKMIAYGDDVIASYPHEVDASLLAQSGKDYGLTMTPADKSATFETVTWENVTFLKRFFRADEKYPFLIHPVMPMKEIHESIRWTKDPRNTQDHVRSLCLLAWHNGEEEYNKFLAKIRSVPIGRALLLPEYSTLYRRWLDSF
Mtb MbtI inh – MbtI salicylate synthase inhibitors, primary screen, biochemical, fluorescence intensity; 0.89% of 100,000 active; inhibition, % (no concentration beside the values); purified MbtI enzyme, fluorescence intensity read-out; in the data active = inhibition mostly above about 56%, no sharp cut-off; inactive = mostly below about 77%
Numbers without * were called inactive; i = inactive; nt = not tested or not shown; + = active, no number. Compounds with a hit are over-represented: about 1.4% of the library has one in this group of screens.

SMILES | MenB inh | Polio RdRp inh | Mtb MbtI inh
O=C(CCC(=O)c1ccc(Cl)cc1)OC1CCCCC1=O (configuration not stated) | -14 | 66* | -12
CCn1c(=O)n(CC)c2cc(S(=O)(=O)N3CCOCC3)ccc21 | 10 | 104 | nt
CC1CCCC(NC(=O)c2ccc(N3CCCC3=O)cc2)C1C (configuration not stated) | -9 | 101 | 6
O=C(CNS(=O)(=O)c1ccccc1)Nc1ccc2c(c1)OCO2 | 56* | 103 | 4
CC(OC(=O)c1ccccc1NC(=O)c1ccco1)C(=O)N1CCN(C(=O)c2ccco2)CC1 (configuration not stated) | -7 | 100 | -34
CC(C)C1NC(=S)N(c2ccccc2)N1 (configuration not stated) | -82 | 100 | -106
CCOC(=O)c1c(NC(=O)C(C)Oc2ccc(Cl)c(C)c2)sc2c1CCCC2 (configuration not stated) | nt | 104 | nt
Cn1c(C(C#N)c2nc(C#N)c(C#N)nc2Cl)nc2ccccc21 (configuration not stated) | -32 | 93 | 3
Cc1cc(C)n(N)c(=O)c1C#N | -29 | 100 | -17
CC(C)c1nc(=S)[nH][nH]1 | -8 | 84* | 87*
CCC(=O)Nc1nnc2n1CCS2 | nt | 107 | nt
CCn1c(=O)c2c3c(sc2n2c(SCc4ccc(OC)cc4)nnc12)CCCC3 | -1 | 102 | 21
O=C(c1cc(-c2ccccc2)c(N2CCCCC2)s1)n1ccnc1 | -45 | 103 | -4
COc1cccc(C2Nc3ccccc3-c3nc4ccccc4n32)c1 (configuration not stated) | -17 | 101 | 117
O=C(Cc1nc2ccccc2[nH]1)c1cccs1 | nt | 22* | 5
O=C(Cc1coc2cc(O)ccc12)OCC(=O)c1ccc2[nH]c(=O)[nH]c2c1 | -12 | 72* | -7
O=C(CSc1cccc[n+]1[O-])c1cc2ccccc2o1 | nt | 99 | 98*
Cc1ccc(C)c(N2CCN(C(=O)C3CCCN(S(=O)(=O)c4ccc5c(c4)oc(=O)n5C)C3)CC2)c1 (configuration not stated) | nt | 109 | nt
C1=CSC(=C2SC=CS2)S1 | + | 59* | 45
COC(=O)c1ccc(Cn2nc(C)c(Br)c2C)o1 | nt | nt | -4
CCOc1ccc(NC(=O)COC(=O)C(C)C)cc1 | nt | 101 | -3
O=c1oc2ccccc2n1CC1CCCN1S(=O)(=O)c1ccc(-n2cnnn2)cc1 (configuration not stated) | -8 | 103 | -23
COc1ccc2c(c1)Cc1sc(NC(=O)c3ccc(OC)c(Br)c3)nc1-2 | -3 | 87* | -7
CC1=C(C(=O)Nc2ccc(CC(=O)N3CCC4(CC3)OCCO4)cc2)SCCO1 | -5 | 105 | 3
Cc1ccccc1OCc1nnc(SCCC(=O)O)n1Cc1ccccc1 | -4 | 103 | nt
SMILES | MenB inh | Polio RdRp inh | Mtb MbtI inh
CCOc1cc(C#N)c(-n2nnc3c(sc4nc(C)cc(C)c43)c2=O)cc1OCC | nt | 78* | nt
CNS(=O)(=O)c1cn(CC(=O)NCc2ccccn2)cc1S(=O)(=O)NC | -3 | 104 | -20
CCOC(=O)C1=C(C(F)(F)F)OC(N)=C(C#N)C1c1ccc(-c2ccccc2)cc1 (configuration not stated) | 0 | 95 | nt
CCCCc1ccc(C(NC(=O)CCCn2cnc3c2c(=O)n(C)c(=O)n3C)c2cccs2)cc1 (configuration not stated) | -7 | 104 | -2
Cc1cccc(OCc2cc(=O)n3nc(-c4ccco4)sc3n2)c1C | -41 | 98 | 48
N#CC(=S)Nc1ccc(F)cc1 | -9 | 85* | 7
Cc1sc2nc(NCCO)[nH]c(=O)c2c1C | -7 | 101 | 5
O=C(CSc1ncnc2[nH]ncc12)CSc1ncnc2[nH]ncc12 | + | 100 | 10
COC(=O)C1(C(F)(F)F)N=C2C=CC=CN2C(c2ccco2)=N1 (configuration not stated) | -14 | 101 | 1
CC1CCN(C(=O)COc2ccccc2Cl)CC1 | -37 | 105 | -11
CC(=O)c1ccc(NC(=O)CSc2ccc3nc(-c4ccccc4)cn3n2)cc1 | nt | 108 | nt
N#Cc1cc2c(nc1SCC(=O)c1ccccc1)CCCC2 | -4 | 101 | nt
COc1cccc(-n2nnc3c(sc4nc(C)cc(C)c43)c2=O)c1 | nt | 105 | nt
OC1(CCC2(O)CCCC2)CCCC1 | 28* | 100 | -5
CCN(CC)CCNC(=O)c1ccc2c(c1)sc1nc(-c3ccc(F)cc3)cn12 | nt | 89* | nt
CCn1cc(/C=C(\NC(=O)c2ccccc2Cl)C(=O)N2CCc3ccccc32)c2ccccc21 | -37 | 103 | 8
COc1cc(C)nc(SCC(N)=O)n1 | 0 | 100 | -11
S=C(c1cccs1)N1CCOCC1 | -7 | 100 | 70*
CC1NC(=S)N(c2ccc(C(C)C)cc2)C1=O (configuration not stated) | -34 | 105 | 12
O=S(=O)(c1cccc(Cl)c1Cl)N1CCOCC1 | 33* | 100 | -6
CCOc1ccc(S(=O)(=O)c2cn(Cc3ccc(C)cc3)c3ccc(OC)cc3c2=O)cc1 | nt | 90* | nt
COCCNC(=O)c1[nH]c2cc(C)ccc2c1Sc1ccc(Cl)cc1 | nt | 111 | nt
Nc1c2ccccc2nc2ccccc12 (tested in a mixture with another compound) | -4 | 100 | i
CCOC(=O)c1c(C)oc2c1c(CN1CCN(c3ccccc3)CC1)c(O)c1ccccc12 | 5 | 104 | 19
CCNCc1cccc(F)c1 | 15 | 102 | -4
SMILES | MenB inh | Polio RdRp inh | Mtb MbtI inh
CCCCCCCc1c(COC)[nH]c(=S)[nH]c1=O | -31 | 102 | 55*
Nn1c(Cc2ccccc2)nc2sc3c(c2c1=O)CCCC3 | -7 | 98 | -3
CCNC(=S)N1CCN(Cc2ccccc2)CC1 | 2 | 105 | -7
N#Cc1cc2c(nc1SCC(O)CNc1ccc(Cl)cc1)CCCC2 (configuration not stated) | nt | nt | -3
COc1ccc(/C=C2/C(=N)N3C(SC)=NSC3=NC2=O)cc1 | 10 | 98 | -1
COc1ccc(C2(CNC(=O)c3ccccc3)CCOCC2)cc1 | nt | nt | -17
CCc1ccc(N2C(=O)CC(Sc3ccccn3)C2=O)cc1 (configuration not stated) | -31 | 103 | 69*
CC1=C(C(=O)Nc2ccccc2C)C(c2ccccc2O)NC(=S)N1 (configuration not stated) | -51 | 103 | 13
COc1ccc(OCCSc2nc3ccccc3n2CC(=O)N2CCOCC2)cc1 | nt | 107 | nt
CCN(CC)c1ccc(NS(=O)(=O)c2cc3[nH]c(=O)c(=O)[nH]c3cc2C)c(C)c1 | nt | 85* | nt
Cn1c(CNC(=O)C2CCCCC2)cc2cc(Cl)ccc21 | 23* | 104 | nt
CCC(C(=O)NC1CCCC1)N(C(=O)Cn1nnc(-c2ccc(C)cc2)n1)c1ccc2c(c1)OCCO2 (configuration not stated) | 33* | 101 | 7
C/C(=N\O)C(=O)c1ccc(Cl)cc1 | -11 | 98 | -3
O=C(CSc1nnc(-c2ccc(F)cc2)o1)N1CCCC2CCCCC21 (configuration not stated) | -20 | 102 | -8
COC(=O)CC1C(=O)NCCN1C(=O)CSc1nc2ccccc2s1 (configuration not stated) | -56 | 95 | 97*
Cc1ccccc1NC(=O)c1c(NC(=O)C(C)Oc2cccc(Cl)c2)sc2c1CCCC2 (configuration not stated) | nt | 87* | nt
COc1ccc(OCC(=O)Nn2c(=S)[nH]c3ncccc3c2=O)cc1 | -26 | 100 | 30
CCN(CC)C(=S)Nc1ccc2oc(N(C)C)nc2c1 | -7 | 90* | nt
COCCn1c(CCC(=O)NCc2ccc(OC)cc2)nc2cccnc21 | -6 | 102 | 7
CN(C)c1nc(N)c(C#N)c(CC#N)c1C#N | 16 | 80* | 6
O=C(NCc1ccc2c(c1)CCN2C(=O)c1ccccc1)Nc1cccc(C(F)(F)F)c1 | nt | 107 | nt
CSc1nnc(SC2CC(=O)N(c3cc(Cl)cc(Cl)c3)C2=O)s1 (configuration not stated) | -26 | 108 | 6
CCCCNC(=O)c1cn(CC)c2ccc(S(=O)(=O)N(C)C3CCCCC3)cc2c1=O | -8 | 101 | -1
O=C(O)COc1ccccc1 | -14 | 102 | 0
